Compound activity: PubChem, Paczesny and Yang Labs, IUPUI and University of Michigan
Only a selection was taken, and hits are over-represented in it overall.
ST2 inh = inhibitors of human ST2 (IL1RL1) binding to IL-33. Q01638. AlphaLISA ST2-Fc/biotin-IL-33 interaction, 1 h. inhibition, % for hits at 17 µM. 2.3% of 78,000 active. AID 1259354; in the data active means inhibition above about 30%
Target sequence (Q01638 whole entry, looked up): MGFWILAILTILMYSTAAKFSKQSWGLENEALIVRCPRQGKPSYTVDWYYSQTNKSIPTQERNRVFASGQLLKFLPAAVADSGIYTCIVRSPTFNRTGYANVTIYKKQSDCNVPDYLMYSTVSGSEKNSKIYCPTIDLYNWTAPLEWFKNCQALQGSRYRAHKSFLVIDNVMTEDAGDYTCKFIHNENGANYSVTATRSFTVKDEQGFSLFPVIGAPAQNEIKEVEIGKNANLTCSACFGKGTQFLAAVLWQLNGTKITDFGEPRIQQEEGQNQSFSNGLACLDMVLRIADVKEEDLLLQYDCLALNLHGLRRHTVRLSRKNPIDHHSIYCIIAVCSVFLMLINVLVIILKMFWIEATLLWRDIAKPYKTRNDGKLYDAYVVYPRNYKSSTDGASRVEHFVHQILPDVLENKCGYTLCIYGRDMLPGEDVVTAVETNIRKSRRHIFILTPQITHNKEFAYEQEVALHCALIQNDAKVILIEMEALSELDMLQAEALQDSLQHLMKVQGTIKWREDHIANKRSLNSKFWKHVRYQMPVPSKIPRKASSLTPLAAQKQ
The depositor's hits bear a star; i = inactive; ! = a repeat was not active.

SMILES	ST2 inh
Cc1cccc(-c2nnc(-c3nc(NCc4ccccc4C)c4ccccc4n3)o2)c1	i
Cc1cc(NS(=O)(=O)c2cccc3cccnc23)ccc1Br	i
Cc1cccc(C2=N/C(=C\c3ccco3)C(=O)O2)c1	47.0%*
CCN1CCN(C(=O)c2cn(CC)c3ccc(S(=O)(=O)N4CCOCC4)cc3c2=O)CC1	i
COc1ccc(NC(=O)CSc2ncccn2)cc1	i
C=C(C)COc1cccc(C(=O)NCc2cn3nc(C)sc3n2)c1	i
Cn1cc(C(=O)N2CCN(c3ccc(F)cc3)CC2)c2c3ccccc3n(C)c2c1=O	i
C=CCNS(=O)(=O)c1ccc([N+](=O)[O-])cc1	i
O=C1C(N2CCOCC2)=CC(=NS(=O)(=O)c2ccccc2)c2ccccc21	41.0%*
O=C(NCC1(c2cccc(F)c2)CCOCC1)C1CC2(CCNCC2)CN1 (stereo not drawn)	i
O=C(NCCn1nnc2ccccc21)c1cnn(Cc2ccccc2)c1	i
O=c1/c(=C/c2ccccc2F)sc2nc3ccccc3n12	i
COCCCNc1ncnc2scc(-c3ccccc3)c12	i
COC(=O)c1ccc(S(=O)(=O)N2CCc3c(ncnc3N(C)C)C2)n1C	i
CCC(NC(=O)c1cc(CN2CCOCC2)on1)c1ccnn1C (stereo not drawn)	i
C=CCOc1ccc(/C=C2/SC(=Nc3ccccc3)NC2=O)cc1OCC	37.0%*
CCc1ccccc1NC(=O)CSc1nnc(-c2ccncc2)n1-c1ccccc1	i
O=C1C=C(Nc2ccc(Cl)cc2)C(=O)N1c1ccccc1	i
Cc1nc(S(=O)(=O)c2ccccc2)c(N2CCCCC2)o1	i
Cc1ccccc1CCN1C(=O)c2oc3ccccc3c2OCC1(C)C(=O)NC1CCCC1 (stereo not drawn)	i
C=CCN1C(=O)c2ccccc2Sc2ccc(C(=O)O)cc21	i
CCCCN1C(=O)S/C(=C\c2cc(C)n(C)c2C)C1=O	39.0%*
Cc1ccc(C2(O)CCN(C(=O)CC3NC(=O)c4ccccc43)CC2)nc1 (stereo not drawn)	i
CN1CCC(N2C[C@@H]3OCC(=O)N(CC(N)=O)[C@@H]3C2)CC1	i
CC1=C(C(=O)Nc2ccccc2)C(c2ccccc2[N+](=O)[O-])n2ncnc2N1 (stereo not drawn)	i
SMILES	ST2 inh
Cc1c(C)n2c3c(cccc13)CCC2	52.0%*
O=C(O)c1ccc(S(=O)(=O)c2ccccc2)cc1	i
COc1ccc(-n2cc3c([N+](=O)[O-])cc([N+](=O)[O-])cc3n2)cc1	i
CC1=NN(c2ccc(Br)cc2)C(=O)/C1=C\c1ccc(N(C)C)c([N+](=O)[O-])c1	i
OCCN1CCN(c2nc(NCc3ccco3)c3ccccc3n2)CC1	i
Cc1ccc(S(=O)(=O)N2CCN(S(C)(=O)=O)C2c2ccccc2)cc1 (stereo not drawn)	i
N=C1SCCN1CC(=O)c1ccc(Br)cc1	48.0%*!
CNC(=O)CN1C(=O)/C(=C\c2ccc(C(F)(F)F)cc2)Sc2ccccc21	i
[N-]=C=C1C(=O)N(CCc2ccccc2)C(=O)[C@H]([n+]2ccccc2)[C@H]1c1ccc(Cl)cc1	34.0%*
Cc1ccc(CN2C[C@H](O)C[C@H]2c2nc(-c3ccc(C)c(F)c3)no2)cc1	i
O=C1c2c(O)cc(O)cc2OC(c2ccc(O)c(O)c2)C1O (stereo not drawn)	i
OC(COCc1ccc2c(c1)OCO2)CN1CCN(c2cccc(Cl)c2)CC1 (stereo not drawn)	i
CCOc1ccc(C(=O)Nc2ccc3nn(-c4ccc(OC)c(Cl)c4)nc3c2)cc1[N+](=O)[O-]	40.0%*
N.N.[Cl-].[Cl-].[Pt+4]	77.0%*
COc1cc(NC(=O)c2sc3nc(-c4ccc(F)cc4)ccc3c2N)cc(OC)c1OC	i
Cc1cc(C(=O)N2[C@@H]3CC[C@H]2CNC(=O)C3)sc1-c1ccccc1	i
O=C(Nc1cc(F)ccc1F)[C@H](CSCc1ccccc1)N1Cc2ccccc2C1=O	i
CC(=O)C1=NN(c2ccccc2)C2C(=O)N(c3ccc(C)cc3)C(=O)C12 (stereo not drawn)	i
CC1=NN(c2ccc(Cl)c(C(=O)O)c2)C(=O)/C1=C\c1ccc(Cl)cc1	48.0%*
CCCOc1ccc(-c2nc3s/c(=C\c4ccc(OC)cc4)c(=O)n3n2)cc1	i
COc1ccccc1NC(=O)c1cc2c(=O)n3cccc(C)c3nc2n1C	i
Cc1ccc(C2OC(=O)c3ccccc32)cc1Cl (stereo not drawn)	i
CC(=O)Nc1ccc(/C=C2/SC(=Nc3ccccc3)NC2=O)cc1	31.0%*
Cc1nc(C)c(CC(=O)N(C)CCn2ccc3ccccc32)c(=O)[nH]1	i
